# According to the supplement of paper PMC11732987, “Enantioselective OTUD7B fragment discovery through chemoproteomics screening and high-throughput optimisation” (Communications Chemistry, 2025):
# A number with no mark means an inactive call.
# What was measured:
# Test in all cases: log2 ratio of Biotin-Ahx-Ub-VS probe labelling (fragment/DMSO); higher = less target engagement (more negative = stronger competition), active = hit call of the paper (q ≤ 0.05, log2 ratio ≤ -1)
# Conditions in all cases: compound concentration: 200 uM; treatment time: 3 h
# [1] = molecular target: USP16 (UniProt Q9Y5T5)
# Method in brief: (§1)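 Labelled DUBs from HEK293T lysate were NeutrAvidin-enriched, digested with LysC and trypsin, and run by diaPASEF LC-MS/MS. Before that, each 495 µg sample in Tris/CHAPS/IGEPAL buffer with protease inhibitors was treated in triplicate with fragment at 200 µM or vehicle for 3 h, then with Biotin-Ahx-Ub-VS at 0.5 µM final for 1 h. Values are average log2 ratios of fragment over vehicle by unpaired t-test, based on global-median-normalised Spectronaut label-free quantities from proteins with ≥2 unique peptides.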
# [2] = molecular target: T1, USP19 (UniProt O94966)
# T1 sequence (whole entry): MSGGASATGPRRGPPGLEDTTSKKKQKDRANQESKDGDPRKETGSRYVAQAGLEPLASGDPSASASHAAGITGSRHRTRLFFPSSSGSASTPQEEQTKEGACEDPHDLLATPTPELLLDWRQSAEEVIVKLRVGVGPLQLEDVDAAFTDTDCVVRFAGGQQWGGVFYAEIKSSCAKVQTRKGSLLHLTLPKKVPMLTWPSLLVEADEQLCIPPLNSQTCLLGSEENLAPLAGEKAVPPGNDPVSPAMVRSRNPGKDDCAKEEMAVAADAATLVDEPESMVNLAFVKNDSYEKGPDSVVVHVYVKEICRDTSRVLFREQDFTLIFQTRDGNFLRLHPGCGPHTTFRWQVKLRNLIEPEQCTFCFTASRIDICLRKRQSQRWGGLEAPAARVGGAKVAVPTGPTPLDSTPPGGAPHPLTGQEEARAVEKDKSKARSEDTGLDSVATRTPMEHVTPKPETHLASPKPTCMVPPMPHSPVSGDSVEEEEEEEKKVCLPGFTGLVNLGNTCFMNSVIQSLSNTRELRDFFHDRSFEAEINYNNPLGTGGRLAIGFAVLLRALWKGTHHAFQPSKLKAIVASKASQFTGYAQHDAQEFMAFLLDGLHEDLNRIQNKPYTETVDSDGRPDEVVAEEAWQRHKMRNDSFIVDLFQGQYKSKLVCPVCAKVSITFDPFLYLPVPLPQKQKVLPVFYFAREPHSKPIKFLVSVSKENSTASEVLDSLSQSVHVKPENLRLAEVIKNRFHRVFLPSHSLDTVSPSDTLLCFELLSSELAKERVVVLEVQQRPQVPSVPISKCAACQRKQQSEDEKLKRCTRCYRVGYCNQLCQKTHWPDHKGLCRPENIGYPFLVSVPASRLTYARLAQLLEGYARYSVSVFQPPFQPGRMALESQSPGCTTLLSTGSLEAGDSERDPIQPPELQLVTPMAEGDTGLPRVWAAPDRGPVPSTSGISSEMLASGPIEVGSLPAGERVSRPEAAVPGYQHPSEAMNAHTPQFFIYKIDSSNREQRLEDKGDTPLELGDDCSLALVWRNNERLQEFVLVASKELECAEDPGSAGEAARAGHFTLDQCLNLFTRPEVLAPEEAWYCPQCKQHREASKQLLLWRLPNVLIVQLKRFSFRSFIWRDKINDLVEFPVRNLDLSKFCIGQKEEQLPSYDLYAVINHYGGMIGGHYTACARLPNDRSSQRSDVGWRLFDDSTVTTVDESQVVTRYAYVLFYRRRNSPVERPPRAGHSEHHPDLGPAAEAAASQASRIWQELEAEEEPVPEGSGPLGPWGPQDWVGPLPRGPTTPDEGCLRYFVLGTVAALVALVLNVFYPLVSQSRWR
# Method in brief: as §1
# [3] = molecular target: USP24 (UniProt Q9UPU5)
# Method in brief: as §1
# [4] = molecular target: T2, USP25 (UniProt Q9UHP3)
# T2 sequence (whole entry): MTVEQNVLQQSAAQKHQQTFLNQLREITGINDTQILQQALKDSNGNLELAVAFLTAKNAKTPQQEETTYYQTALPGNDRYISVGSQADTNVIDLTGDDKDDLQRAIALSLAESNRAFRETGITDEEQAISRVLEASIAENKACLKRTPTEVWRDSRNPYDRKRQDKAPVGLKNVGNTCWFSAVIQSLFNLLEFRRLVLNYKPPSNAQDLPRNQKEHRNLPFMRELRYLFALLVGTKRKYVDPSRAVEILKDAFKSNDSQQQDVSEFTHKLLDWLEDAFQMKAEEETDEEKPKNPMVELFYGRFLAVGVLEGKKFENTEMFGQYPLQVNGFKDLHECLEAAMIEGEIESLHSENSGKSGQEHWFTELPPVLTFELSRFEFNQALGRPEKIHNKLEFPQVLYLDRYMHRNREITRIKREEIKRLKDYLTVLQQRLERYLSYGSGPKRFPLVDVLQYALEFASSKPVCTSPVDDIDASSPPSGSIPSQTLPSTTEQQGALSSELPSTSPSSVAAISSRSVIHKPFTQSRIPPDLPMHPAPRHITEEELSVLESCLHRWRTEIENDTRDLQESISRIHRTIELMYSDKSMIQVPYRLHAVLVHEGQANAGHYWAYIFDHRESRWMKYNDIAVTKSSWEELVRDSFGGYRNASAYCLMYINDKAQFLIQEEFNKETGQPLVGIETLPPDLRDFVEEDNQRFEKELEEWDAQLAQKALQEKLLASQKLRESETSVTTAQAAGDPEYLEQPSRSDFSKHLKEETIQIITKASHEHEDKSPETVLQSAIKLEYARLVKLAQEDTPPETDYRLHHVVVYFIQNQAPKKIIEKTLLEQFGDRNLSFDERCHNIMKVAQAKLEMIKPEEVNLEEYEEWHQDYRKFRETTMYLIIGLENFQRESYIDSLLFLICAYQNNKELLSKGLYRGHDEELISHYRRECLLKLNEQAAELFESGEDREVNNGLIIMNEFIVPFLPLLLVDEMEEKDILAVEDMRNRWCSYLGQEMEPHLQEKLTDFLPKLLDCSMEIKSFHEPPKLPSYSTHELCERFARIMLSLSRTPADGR
# Method in brief: as §1
# [5] = molecular target: T3, USP28 (UniProt Q96RU2)
# T3 sequence (whole entry): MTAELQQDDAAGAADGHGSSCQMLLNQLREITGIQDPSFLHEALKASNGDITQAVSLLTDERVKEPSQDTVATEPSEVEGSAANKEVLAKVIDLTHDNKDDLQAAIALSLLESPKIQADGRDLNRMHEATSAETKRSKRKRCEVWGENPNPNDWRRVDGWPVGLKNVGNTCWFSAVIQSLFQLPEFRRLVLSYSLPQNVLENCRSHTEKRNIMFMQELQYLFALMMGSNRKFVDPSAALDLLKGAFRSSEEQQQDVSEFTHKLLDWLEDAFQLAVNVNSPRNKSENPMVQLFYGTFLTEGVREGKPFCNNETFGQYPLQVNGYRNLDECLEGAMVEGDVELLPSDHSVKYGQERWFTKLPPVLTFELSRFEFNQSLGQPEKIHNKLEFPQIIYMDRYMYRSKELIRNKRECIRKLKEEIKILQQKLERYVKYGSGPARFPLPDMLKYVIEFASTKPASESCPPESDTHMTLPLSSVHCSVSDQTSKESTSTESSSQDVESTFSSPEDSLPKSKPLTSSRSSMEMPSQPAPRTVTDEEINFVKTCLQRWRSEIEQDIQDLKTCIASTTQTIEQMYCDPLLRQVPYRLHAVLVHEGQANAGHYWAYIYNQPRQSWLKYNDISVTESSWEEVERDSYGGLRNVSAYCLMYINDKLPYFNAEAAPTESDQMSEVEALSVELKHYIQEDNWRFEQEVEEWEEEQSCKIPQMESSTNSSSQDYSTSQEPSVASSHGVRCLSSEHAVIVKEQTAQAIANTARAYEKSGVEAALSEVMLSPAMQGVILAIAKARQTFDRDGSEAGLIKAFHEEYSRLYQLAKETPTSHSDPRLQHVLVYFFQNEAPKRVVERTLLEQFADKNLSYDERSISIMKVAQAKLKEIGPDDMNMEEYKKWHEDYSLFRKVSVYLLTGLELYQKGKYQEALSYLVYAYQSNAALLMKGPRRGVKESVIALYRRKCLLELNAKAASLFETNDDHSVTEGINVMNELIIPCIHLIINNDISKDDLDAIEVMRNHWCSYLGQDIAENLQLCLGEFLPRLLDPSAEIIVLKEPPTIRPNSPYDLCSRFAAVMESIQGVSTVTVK
# Method in brief: as §1
# Chain of USP24 (Q9UPU5 whole entry): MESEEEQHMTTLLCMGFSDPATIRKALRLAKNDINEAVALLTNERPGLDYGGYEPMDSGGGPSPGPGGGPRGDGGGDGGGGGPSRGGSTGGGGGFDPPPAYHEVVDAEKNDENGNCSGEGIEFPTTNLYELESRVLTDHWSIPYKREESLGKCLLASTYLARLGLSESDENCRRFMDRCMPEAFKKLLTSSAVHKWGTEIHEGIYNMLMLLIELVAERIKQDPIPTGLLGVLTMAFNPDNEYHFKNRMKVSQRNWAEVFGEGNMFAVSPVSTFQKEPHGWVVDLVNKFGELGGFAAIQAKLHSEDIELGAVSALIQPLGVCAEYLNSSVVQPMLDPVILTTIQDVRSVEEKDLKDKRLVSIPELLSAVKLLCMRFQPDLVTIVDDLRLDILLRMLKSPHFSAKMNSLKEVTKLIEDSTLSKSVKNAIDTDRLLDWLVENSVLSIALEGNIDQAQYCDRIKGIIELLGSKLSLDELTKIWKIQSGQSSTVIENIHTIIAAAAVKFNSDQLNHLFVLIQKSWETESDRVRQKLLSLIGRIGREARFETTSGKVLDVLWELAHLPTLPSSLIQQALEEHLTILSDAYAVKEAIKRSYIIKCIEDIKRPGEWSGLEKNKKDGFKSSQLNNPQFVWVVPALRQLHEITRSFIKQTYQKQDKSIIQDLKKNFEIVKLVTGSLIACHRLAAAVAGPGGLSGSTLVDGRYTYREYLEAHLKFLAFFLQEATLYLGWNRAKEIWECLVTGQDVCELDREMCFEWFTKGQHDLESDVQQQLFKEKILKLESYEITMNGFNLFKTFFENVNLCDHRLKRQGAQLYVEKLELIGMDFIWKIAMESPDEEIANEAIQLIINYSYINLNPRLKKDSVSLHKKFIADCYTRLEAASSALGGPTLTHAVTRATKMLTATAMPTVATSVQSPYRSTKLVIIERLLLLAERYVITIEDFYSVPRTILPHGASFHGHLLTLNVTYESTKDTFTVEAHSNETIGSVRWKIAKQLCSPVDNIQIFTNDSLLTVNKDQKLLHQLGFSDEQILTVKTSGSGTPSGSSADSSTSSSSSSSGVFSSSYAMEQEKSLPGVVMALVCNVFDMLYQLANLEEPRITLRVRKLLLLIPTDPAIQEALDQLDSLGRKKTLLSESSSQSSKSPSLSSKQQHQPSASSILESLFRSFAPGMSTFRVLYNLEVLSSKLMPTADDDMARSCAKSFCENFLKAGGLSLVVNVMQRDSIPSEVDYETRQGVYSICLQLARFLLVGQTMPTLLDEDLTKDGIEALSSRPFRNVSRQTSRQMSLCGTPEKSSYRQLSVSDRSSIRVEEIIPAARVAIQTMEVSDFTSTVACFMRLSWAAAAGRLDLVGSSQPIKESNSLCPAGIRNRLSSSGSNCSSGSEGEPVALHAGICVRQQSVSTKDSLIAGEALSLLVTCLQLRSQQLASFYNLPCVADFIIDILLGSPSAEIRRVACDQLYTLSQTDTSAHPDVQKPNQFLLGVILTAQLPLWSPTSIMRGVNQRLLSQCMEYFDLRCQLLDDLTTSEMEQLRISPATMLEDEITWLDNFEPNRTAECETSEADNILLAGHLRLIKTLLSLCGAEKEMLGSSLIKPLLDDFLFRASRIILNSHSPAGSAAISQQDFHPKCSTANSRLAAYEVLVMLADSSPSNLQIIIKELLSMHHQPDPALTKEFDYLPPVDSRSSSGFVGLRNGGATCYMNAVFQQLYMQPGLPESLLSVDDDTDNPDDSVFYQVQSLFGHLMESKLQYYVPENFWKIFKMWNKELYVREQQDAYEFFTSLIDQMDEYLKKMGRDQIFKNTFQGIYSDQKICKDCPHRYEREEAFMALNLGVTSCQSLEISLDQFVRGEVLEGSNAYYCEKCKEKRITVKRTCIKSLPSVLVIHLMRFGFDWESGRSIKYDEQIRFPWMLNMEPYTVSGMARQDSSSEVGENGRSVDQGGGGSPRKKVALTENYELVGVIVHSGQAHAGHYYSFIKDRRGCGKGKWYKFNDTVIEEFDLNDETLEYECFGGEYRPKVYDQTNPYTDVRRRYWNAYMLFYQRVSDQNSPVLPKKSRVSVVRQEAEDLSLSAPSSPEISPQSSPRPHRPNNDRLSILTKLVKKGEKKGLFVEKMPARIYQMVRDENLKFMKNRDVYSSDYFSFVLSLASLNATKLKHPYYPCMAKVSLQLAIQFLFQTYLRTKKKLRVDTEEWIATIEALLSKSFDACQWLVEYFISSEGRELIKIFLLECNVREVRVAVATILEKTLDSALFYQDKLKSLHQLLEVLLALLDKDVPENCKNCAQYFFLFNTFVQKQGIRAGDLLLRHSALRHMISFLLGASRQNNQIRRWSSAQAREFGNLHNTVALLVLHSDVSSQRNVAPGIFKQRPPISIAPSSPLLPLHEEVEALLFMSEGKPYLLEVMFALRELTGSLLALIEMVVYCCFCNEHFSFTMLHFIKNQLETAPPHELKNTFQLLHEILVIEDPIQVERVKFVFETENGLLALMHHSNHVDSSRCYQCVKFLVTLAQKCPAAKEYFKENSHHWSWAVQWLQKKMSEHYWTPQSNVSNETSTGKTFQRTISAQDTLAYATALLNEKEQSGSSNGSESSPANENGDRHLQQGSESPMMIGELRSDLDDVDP
# Chain of USP16 (Q9Y5T5 whole entry, looked up, the tested form may be a part): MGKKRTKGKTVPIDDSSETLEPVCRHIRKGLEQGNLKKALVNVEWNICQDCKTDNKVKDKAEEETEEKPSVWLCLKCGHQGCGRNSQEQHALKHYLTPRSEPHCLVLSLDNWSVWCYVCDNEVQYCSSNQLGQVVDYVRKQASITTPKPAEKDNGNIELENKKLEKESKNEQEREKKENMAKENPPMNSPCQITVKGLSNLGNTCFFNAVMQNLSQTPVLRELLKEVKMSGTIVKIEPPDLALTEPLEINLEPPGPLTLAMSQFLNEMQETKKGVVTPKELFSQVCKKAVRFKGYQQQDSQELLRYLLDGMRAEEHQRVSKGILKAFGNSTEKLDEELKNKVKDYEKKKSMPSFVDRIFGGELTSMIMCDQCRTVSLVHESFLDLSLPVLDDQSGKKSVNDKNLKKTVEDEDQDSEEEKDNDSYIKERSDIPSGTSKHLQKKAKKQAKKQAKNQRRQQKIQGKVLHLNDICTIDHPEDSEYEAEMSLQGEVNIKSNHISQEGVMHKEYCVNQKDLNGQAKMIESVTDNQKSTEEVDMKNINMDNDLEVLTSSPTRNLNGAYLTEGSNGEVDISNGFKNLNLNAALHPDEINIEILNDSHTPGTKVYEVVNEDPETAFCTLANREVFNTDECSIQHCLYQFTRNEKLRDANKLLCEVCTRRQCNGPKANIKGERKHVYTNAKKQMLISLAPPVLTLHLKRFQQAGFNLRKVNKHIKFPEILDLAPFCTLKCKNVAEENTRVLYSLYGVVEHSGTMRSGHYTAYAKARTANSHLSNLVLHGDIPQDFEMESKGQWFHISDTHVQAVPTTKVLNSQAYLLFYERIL
smiles,measurement,setting,value
Cc1c(C#N)c(NC(=O)CCl)n(Cc2ccco2)c1C,log2 ratio of Biotin-Ahx-Ub-VS probe labelling,[1],-0.818
same,log2 ratio of Biotin-Ahx-Ub-VS probe labelling,[2],-0.239
same,log2 ratio of Biotin-Ahx-Ub-VS probe labelling,[3],-0.837
same,log2 ratio of Biotin-Ahx-Ub-VS probe labelling,[4],-1.24 (active)
same,log2 ratio of Biotin-Ahx-Ub-VS probe labelling,[5],-1.76 (active)
